Source: PubChem BioAssay (NCATS)
Results filed as inconclusive are left out. Activity calls are given as the source filed them. Calls follow the shape of the dose curve; as a rule, active = well fitted inhibition curve with a large enough effect; inconclusive = small, poorly fitted or top-dose-only effect; inactive = no such curve, though single readings can be large or run the other way.

Test: P-glycoprotein substrates identified in KB-3-1 adenocarcinoma cell line, qHTS therapeutic library screen (AID 1346986); also: nearly all actives have a fitted effect of over 60% in size;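 also: potency is for cytotoxicity meaning loss of cell viability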
Conditions: KB-3-1 parental cells viability, CellTiter-Glo, 72 h; series mostly up to 44.5 µM; activity change, negative = cytotoxicity: at the top concentration
How it was run: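 Viability by CellTiter-Glo after 72 h compound exposure at 37 degree C, 5% CO2. Cytotoxic call: curve class -1.1 to -2.4, maximum response >50%, AC50 < 10 uM, compared across KB-3-1 and P-gp-overexpressing KB-8-5-11.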
Potency is read from the fitted curve at half-maximal effect.

Compound	outcome	Potency
CC(C)NC[C@H](O)COc1ccc(CCOCC2CC2)cc1	inactive	–
C=C1CC2[C@]3(C)C(=C(O)C(=O)[C@@]2(C)[C@]2(C(=O)OC)C(=O)C(C)OC(=O)[C@@]12C)C(C)(C)C(=O)CC3O (stereo not given in full)	inactive [at 17.4 µM]	–
OC[C@H]1O[C@@H](Oc2ccc3c(c2)OC[C@H]2c4cc5c(cc4O[C@@H]32)OCO5)[C@H](O)[C@@H](O)[C@@H]1O	inactive [at 17.4 µM]	–
CC(c1c[nH]c2ccccc12)C(O)C(=O)O (stereo not given)	inactive	–
CO[C@@]12CC3[C@@H]([C@@H](O)[C@@H](OC(C)=O)C4[C@](C)(COC(C)=O)CCC[C@]34C)[C@@H](C)C1=CC(=O)O2 (stereo not given in full)	inactive [at 17.4 µM]	–
C=C1CCC[C@]2(C)C[C@]3(O)OC(=O)C(C)=C3C[C@@H]12	inactive	–
O=C1NC(=Nc2ccccc2F)S/C1=C\c1ccc(C(=O)O)cc1	inactive	–
CC(/C=C/C1(O)C(C)(C)CC(O)CC1(C)O)OC1OC(CO)C(O)C(O)C1O (stereo not given)	inactive [at 17.4 µM]	–
CC1(C)C(=O)N2c3ccccc3[C@]3(CC(n4cnc5ccccc5c4=O)C(=O)O3)[C@H]2N1O (stereo not given in full)	inactive [at 17.4 µM]	–
CC(=O)c1cnc2ccc(-c3cc(Cl)c(O)c(Cl)c3)nc2c1NC1CCC(CN(C)C)CC1 (stereo not given)	–	13 nM (active)
Nc1nonc1C(=Nc1ccc(F)c(Cl)c1)NO	inactive	–
O=C(/C=C/c1ccc(O)cc1)OCC1=CC2OC(=O)C3=CO[C@@H](O[C@@H]4O[C@H](CO)[C@@H](O)[C@H](O)[C@H]4O)[C@H]1[C@@H]32 (stereo not given in full)	inactive [at 17.4 µM]	–
C[C@H]1CN(C[C@H](Cc2ccccc2)C(=O)NCC(=O)O)CC[C@@]1(C)c1cccc(O)c1	inactive	–
CC1CCC2C(C)(C)C(O)CCC2(C)C12Cc1c(O)cc3c(c1O2)C(N)=NC3 (stereo not given)	inactive	–
CCCn1cnc2c(NCc3ccccc3)nc(N[C@H](CC)CO)nc21	inactive	–
CO[C@@H]1CC[C@H](OC[C@]2(COC(=O)c3ccc(C)[nH]3)[C@H](OC(C)=O)CC[C@@]3(C)[C@@H]4CC=C(C)[C@@H](C5=C(O)C(=O)OC5O)[C@]4(C)CC[C@@H]32)O[C@H]1C (stereo not given in full)	inactive [at 17.4 µM]	–
COC1C2=C(COC2=O)C2(C)CCCC(C)(CO)C2C1OC(=O)c1ccccc1 (stereo not given)	inactive [at 17.4 µM]	–
CC(C)CC(=O)n1cc(C(N)=O)c(=O)cc1C(O)c1ccccc1 (stereo not given)	inactive	–
Nc1ccn([C@@H]2C(F)=C(CO)[C@@H](O)[C@H]2O)c(=O)n1	–	3660 nM (active)
CC1(C)NC2N(C1=O)c1ccccc1C2(O)CC(C(=O)O)n1cnc2ccccc2c1=O (stereo not given)	inactive [at 17.4 µM]	–
C[C@]12CC[C@@H]3c4ccc(O[C@@H]5O[C@H](C(=O)O)[C@@H](O)[C@H](O)[C@H]5O)cc4CC[C@H]3[C@@H]1CCC2=O	inactive	–
CO[C@@H]1COCC[C@@H]1N[C@@H]1CC[C@@](C(=O)N2CCc3ncc(C(F)(F)F)cc3C2)(C(C)C)C1	inactive [at 17.4 µM]	–
CC(=O)O[C@@H]1[C@H](O[C@@H]2OC[C@](O)(CO)[C@H]2O)[C@@H](O[C@@H]2O[C@@H](C)[C@H](O)[C@@H](O)[C@H]2O)[C@H](OC(=O)[C@]23CCC(C)(C)C[C@H]2C2=CCC4[C@@]5(C)C[C@H](O)[C@H](O[C@@H]6O[C@H](C(=O)O)[C@@H](O)[C@H](O)[C@H]6O)[C@@](C)(C(=O)O)C5CC[C@@]4(C)[C@]2(C)CC3)O[C@@H]1C (stereo not given in full)	inactive [at 9.29 µM]	–
CC(C)(O)/C=C1/C(=O)C(C)(C)C(=O)C(C)(C)C1(O)O[C@@H]1O[C@H](COC(=O)c2cc(O)c(O)c(O)c2)[C@@H](O)[C@H](O)[C@H]1O (stereo not given in full)	inactive [at 17.4 µM]	–
CCC(C)/C=C(C)/C=C/C1=CC2=C(Cl)C(=O)C(C)(OC(C)=O)C(=O)C2=CN1C1CCCCN(C(CCC(N)=O)C(=O)O)C1=O (stereo not given)	inactive [at 17.4 µM]	–
